# Data reported in PubChem BioAssay AID720690 (Broad Institute, 2013).
# Measured potencies and affinities stand elsewhere. Active and inactive are the calls of the source.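 The calls were made as follows: active = every repeat run showing a signal drop whose fitted half-maximal concentration is at most twice the top tested concentration; inconclusive = repeat runs disagree, or flat partial drop, or poor fit; inactive = the rest.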
# Experiment: general mammalian cell viability loss – activator set, cherry-pick, cytotoxicity control for miR-122 modulator project, dose response (AID 720690)
# Conditions: HEK293T viability, CellTiter-Glo luminescence, 48 h; series mostly up to 26 µM
row,Compound,outcome
1,COc1ccc(C2SCC(=O)Nc3c2c(=O)[nH]n3C2CCCCCC2)cc1 (centres undefined),inactive
2,COc1ccc2c(c1)c(CCN)c(C)n2Cc1ccccc1,inactive
3,O=C(c1ccco1)c1cn(Cc2ccccc2Cl)c2ccccc12,inactive
4,O=C1NC(=O)N(CCC2=CCCCC2)C(=O)/C1=C\c1cccs1,inactive
